mut p53 react: mutant p53 pathway re-activators, primary screen, cell-based, SW480, luciferase, single point, HTS; SW480 PUMA-promoter luciferase, p53 mutant reactivation; activation, % at 9.98 µM; actives 1.5% (n = 28,000); AID 624151, 2012; in the data active = activation above about 52%; inconclusive = no clear call, values can overlap the other calls
ID4 SMM: binders of human ID4 protein, primary screen, biochemical, small molecule microarray, single point; DNA-binding protein inhibitor ID-4 (Homo sapiens), P47928; Flag-ID4 binding, fluorescence F/B; actives 1.2% (n = 31,000); AID 624137, 2012; calls only; call rule not given here;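 note: a binder raises fluorescence above local background on the spot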
STK33 kin inh: STK33 kinase inhibitors, primary screen, biochemical, luminescence, ADP-Glo, MBP substrate | actives 0.44% (n = 27,000) | Serine/threonine-protein kinase 33 (Homo sapiens), Q9BYT3 | inhibition, % at 12.5 µM; in the data active = inhibition above about 20%; inconclusive = no clear call, values can overlap the other calls
Target sequence (Q9BYT3 whole entry, looked up): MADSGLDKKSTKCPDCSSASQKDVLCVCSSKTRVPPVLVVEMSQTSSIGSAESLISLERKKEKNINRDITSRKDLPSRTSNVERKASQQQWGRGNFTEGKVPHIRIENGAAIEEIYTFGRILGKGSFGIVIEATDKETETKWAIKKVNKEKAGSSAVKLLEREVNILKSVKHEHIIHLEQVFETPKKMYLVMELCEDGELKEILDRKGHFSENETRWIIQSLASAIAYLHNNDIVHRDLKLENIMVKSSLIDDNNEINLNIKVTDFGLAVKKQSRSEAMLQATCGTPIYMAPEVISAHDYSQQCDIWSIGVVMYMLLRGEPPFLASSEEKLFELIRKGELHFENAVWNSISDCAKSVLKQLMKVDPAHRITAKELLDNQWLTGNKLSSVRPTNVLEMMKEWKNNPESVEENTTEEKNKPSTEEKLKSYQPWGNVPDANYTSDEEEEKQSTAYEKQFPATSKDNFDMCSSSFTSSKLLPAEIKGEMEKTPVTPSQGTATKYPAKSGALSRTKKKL
Starred values were filed as active, the others as inactive; i = inactive; ? = inconclusive; nt = no result shown; + = active, no number. An excerpt weighted towards active compounds, which were near 2.1% of everything screened.

SMILES	mut p53 react	ID4 SMM	STK33 kin inh
Cc1cc(Cl)ccc1OCC(=O)Nc1cccc(NC(=O)c2ccccc2C)c1	57*	i	2
O=C(CSc1nnc(-c2cccc(Cl)c2)n1-c1ccccc1)Nc1ccccc1	-1	i	-1
O=C(CS)NCCCCCCNC(=O)[C@H]1C[C@H]2C(=O)NCC(=O)N2[C@H]1c1cccc(OCCO)c1	nt	nt	-2
COc1ccc(NC(=O)N(C)C[C@H]2Oc3cc(-c4ccc(C)cc4)ccc3S(=O)(=O)N([C@@H](C)CO)C[C@H]2C)cc1	-13	i	nt
O=C(NCc1nc2ccccc2[nH]1)C1=C[C@H](c2ccccc2)C[C@H](OCCCCO)O1	nt	i	nt
CC(=O)Nc1ccc(NC(=O)COc2ccccc2C(=O)Nc2cccc(C)c2C)cc1	-15	+	-4
COc1cccc2oc(-c3ccccc3)cc(=O)c12	-39	i	1
O=C(CSc1nc(-c2ccccc2)c(-c2ccccc2)[nH]1)Nc1ccccc1F	-41	i	4
COc1ccc(Cl)cc1NC(=O)CSc1nnc(-c2cc3cc(Br)ccc3o2)n1C	52*	i	3
NCCCCCNC(=O)[C@@H]1C[C@@H]2C(=O)NCC(=O)N2[C@@H]1c1cccc(OCCO)c1	nt	+	-1
CCOc1ccc(OCCSc2nc(C)cc(=O)[nH]2)cc1	34	i	nt
Cc1ccc(-c2nnc(N3CCN(C(=O)CSc4nc5ccccc5o4)CC3)c3ccccc23)cc1	-18	i	1
Cc1cc(C)c(C#N)c(SCC(=O)Nc2cc(C(F)(F)F)ccc2Cl)n1	21	i	-1
COC(=O)C(CC#Cc1ccc2c(c1)[C@]1(C(=O)N2)[C@H](C(N)=O)[C@H]2C(=O)O[C@H](c3ccccc3)[C@H](c3ccccc3)N2[C@@H]1c1ccccc1OCCO)C(=O)OC	nt	i	14
COc1cc2c3cc1Oc1c(OC)c(OC)cc4c1[C@@H](Cc1ccc(OC(=O)c5ccc([N+](=O)[O-])cc5)c(c1)Oc1ccc(cc1)C[C@@H]3N(C)CC2)N(C)CC4	-2	+	4
Cc1cc(N(CC(=O)NC2CCCCC2)S(C)(=O)=O)ccc1Br	1	i	1
Cc1ccc(Cl)c(OCC(=O)NCc2ccco2)c1	?	i	-5
COc1ccc(-c2nc(Nc3nc(C)cc(C)n3)n[nH]2)cc1OC	85*	+	-1
CCOc1ccccc1CNCc1ccccn1	10	i	-6
CCc1ccc(OCC(=O)Nc2ccccc2C(N)=O)c(Br)c1	71*	i	-7
Cc1ccc(C(C)C)c(OCC(=O)/C=C2\Sc3ccccc3N2C)c1	-2	i	nt
Cc1c(O)cc(O)c2c1OC(c1ccccc1)CC2=O (stereo not drawn)	nt	i	5
COCC1=C2[C@@H](c3ccccc3)OB(O)C[C@@H]2n2c(=O)n(-c3ccccc3)c(=O)n2C1	nt	i	nt
CS(=O)(=O)N(CC(=O)Nc1ccc(Br)cc1F)c1ccc(Cl)c(Cl)c1	-4	i	-1
C[C@@H]1CN([C@H](C)CO)C(=O)c2cccc(NC(=O)Nc3ccc4c(c3)OCO4)c2O[C@H]1CN(C)C	60*	i	nt
SMILES	mut p53 react	ID4 SMM	STK33 kin inh
COc1ccccc1-c1ccc2c(c1)O[C@H](CN(C)Cc1ccc3c(c1)OCO3)[C@H](C)CN([C@@H](C)CO)S2(=O)=O	-18	i	nt
COc1ccccc1NC(=O)COc1ccc(CO)cc1Cl	165*	i	7
OC(COc1ccc(Cl)cc1)Cn1cnc(-c2ccccc2)c1 (stereo not drawn)	-1	i	21*
COc1cc(/C=C2\Oc3cc(O)cc(O)c3C2=O)cc(OC)c1O	nt	nt	88*
COc1cc2oc(-c3ccc(O)cc3)cc(=O)c2c(O)c1OC	-17	i	60*
Cc1ccc(C)c(OCC(=O)Nc2cccc(-c3nc4ccccc4o3)c2)c1	-4	i	-3
Cc1nc2ccccc2n1CC(O)COc1ccccc1Cl (stereo not drawn)	-6	i	-3
O=C(NCCN1CCOCC1)c1cc2cc(Br)ccc2oc1=O	-5	i	0
COc1c(Cc2ccccc2O)c(O)c(Cc2ccccc2O)c(O)c1C(=O)CCc1ccccc1	nt	nt	-14
c1ccc(-c2nsc(NC3Cc4ccccc4C3)n2)cc1	109*	i	nt
O=C(NCc1ccc(F)cc1)[C@H]1C[C@H]2C(=O)N[C@@H](Cc3ccccc3)C(=O)N2[C@H]1c1ccc(O)cc1	nt	nt	-1
O=c1cc(-c2ccccc2)oc2cc(O)c(O)c(O)c12	-25	nt	nt
COc1ccc(C(=O)NCC(=O)Nc2cc(OC)ccc2OC)cc1	1	+	0
CCOC(=O)c1c(NC(=O)c2ccc(-c3ccccc3[N+](=O)[O-])o2)sc2c1CCCC2	-6	i	-1
N/C(=N\O)c1ccc(N2CCN(c3ncccc3C(F)(F)F)CC2)nc1	142*	i	nt
COc1ccc(OC)c(NC(=O)CNC(=O)c2ccc(C(C)(C)C)cc2)c1	7	i	-1
CC1CCc2c(sc3ncnc(NCCc4nc5ccccc5[nH]4)c23)C1 (stereo not drawn)	-9	i	3
O=C(CCCN1C(=O)c2ccccc2C1=O)Nc1ccccc1F	5	i	-3
CCC(=O)N(C)C[C@@H]1Oc2cc(-c3cccc(OC)c3)ccc2S(=O)(=O)N([C@@H](C)CO)C[C@@H]1C	4	+	nt
C[C@H](CO)N1C[C@H](C)[C@@H](CN(C)C(=O)c2ccncc2)Oc2cc(C3=CCCC3)ccc2S1(=O)=O	10	+	nt
COc1ccc(-c2nc(SCC(=O)Nc3ccc(Br)c(Cl)c3)n[nH]2)cc1	-9	i	2
Cc1ccc2oc(C(=O)Nc3sc4c(c3C(=O)NCc3ccco3)CCC4)c(C)c2c1	2	i	0
Cc1ccc(C)c(OCCNS(=O)(=O)c2cc([N+](=O)[O-])ccc2C)c1	-10	i	-4
CCN(CC(=O)Nc1cccc(C)c1)S(=O)(=O)c1ccc(Br)cc1	-13	i	-2
CC(C)(C)c1cc(/C=C(\C#N)C(N)=S)cc(C(C)(C)C)c1O	-70	i	12
SMILES	mut p53 react	ID4 SMM	STK33 kin inh
Cn1c(=O)c2c(nc(N3CCOCC3)n2CCCN)n(C)c1=O	2	+	-1
CCc1nc(SCC(=O)Nc2cccc(Cl)c2)n[nH]1	-2	i	2
COc1ccc(OC)c(NC(=O)Cc2ccc(OC)c(OC)c2)c1	-6	i	2
C[C@H](CO)N1C[C@H](C)[C@@H](CN(C)C(=O)Nc2cccc3ccccc23)Oc2ccc(NC(=O)CCCN(C)C)cc2C1=O	6	+	nt
Cc1ccccc1-c1cc(C(=O)NCCCN2CCOCC2)c2cc(Cl)ccc2n1	-13	i	4
O=C(CSc1nc2sc3c(c2c(=O)n1C1CCCCC1)CCCC3)Nc1ccccc1	-3	i	0
C[C@H](CO)N1C[C@H](C)[C@@H](CN(C)C(=O)Nc2ccc(C(F)(F)F)cc2)Oc2c(NC(=O)Nc3cccc4ccccc34)cccc2C1=O	7	i	nt
COC(=O)c1ccc(OCC(O)Cn2c(C)nc3ccccc32)cc1 (stereo not drawn)	3	+	0
Cn1c(SCC(=O)Nc2ccc(Cl)cc2Cl)nnc1-c1ccc(Br)cc1	-7	i	-1

Screening data as filed in PubChem.
